# Results taken from article PMC4336329 (PLoS ONE, 2015).
# Out of some 310,000 compounds screened, about 2,200 (0.71%) showed an effect of 50% or more. Effects have a minus sign here. The sample as a whole holds a higher share of strong results than the screen did.
# Molecular target: human ether-à-go-go-related gene (hERG) potassium channel (human, UniProt Q12809)
# Assay: primary screen, population patch clamp on CHO cells stably expressing hERG; higher = less effect of the substance
# human ether-à-go-go-related gene (hERG) potassium channel, sequence (Q12809 whole entry, looked up): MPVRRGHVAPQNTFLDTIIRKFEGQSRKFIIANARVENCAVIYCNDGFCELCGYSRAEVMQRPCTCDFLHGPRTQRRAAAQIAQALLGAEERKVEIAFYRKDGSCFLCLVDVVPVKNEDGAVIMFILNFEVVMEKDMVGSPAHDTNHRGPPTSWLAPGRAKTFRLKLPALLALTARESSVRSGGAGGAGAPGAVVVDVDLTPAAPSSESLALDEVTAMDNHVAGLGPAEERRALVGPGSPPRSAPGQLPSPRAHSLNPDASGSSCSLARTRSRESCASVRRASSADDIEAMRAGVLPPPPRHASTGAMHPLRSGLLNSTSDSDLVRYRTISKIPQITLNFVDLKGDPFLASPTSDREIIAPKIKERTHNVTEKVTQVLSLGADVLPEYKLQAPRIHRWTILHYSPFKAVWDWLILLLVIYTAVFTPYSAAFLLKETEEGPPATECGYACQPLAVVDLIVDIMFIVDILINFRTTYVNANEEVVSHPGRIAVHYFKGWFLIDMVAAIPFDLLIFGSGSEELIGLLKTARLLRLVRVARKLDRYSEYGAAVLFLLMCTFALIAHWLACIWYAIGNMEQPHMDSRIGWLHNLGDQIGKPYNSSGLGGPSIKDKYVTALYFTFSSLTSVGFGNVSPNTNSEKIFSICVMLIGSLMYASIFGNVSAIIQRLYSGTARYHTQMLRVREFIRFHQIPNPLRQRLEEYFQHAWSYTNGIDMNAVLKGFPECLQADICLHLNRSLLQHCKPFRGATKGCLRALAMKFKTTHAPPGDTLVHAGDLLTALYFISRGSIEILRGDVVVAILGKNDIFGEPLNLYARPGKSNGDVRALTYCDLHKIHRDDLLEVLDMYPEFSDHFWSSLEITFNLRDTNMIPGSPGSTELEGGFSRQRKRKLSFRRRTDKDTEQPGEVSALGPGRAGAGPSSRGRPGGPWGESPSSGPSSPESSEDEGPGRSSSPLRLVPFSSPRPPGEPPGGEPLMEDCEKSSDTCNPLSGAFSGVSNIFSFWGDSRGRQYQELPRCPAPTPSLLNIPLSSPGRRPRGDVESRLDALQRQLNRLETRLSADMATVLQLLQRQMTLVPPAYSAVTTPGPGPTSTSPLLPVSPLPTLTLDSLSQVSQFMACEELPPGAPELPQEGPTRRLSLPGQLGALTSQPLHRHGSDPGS
row,Compound,"hERG current change (%, negative = inhibition) at 1uM [%]"
1,COc1cccc(NC(=O)Nc2cccc(C(=O)O)c2)c1,16.4
2,N=c1c(S(=O)(=O)c2ccc(Cl)cc2)cc2c(=O)n3ccccc3nc2n1Cc1ccco1,14
3,CCN1/C(=C2\C(=O)N(c3ccccc3)N=C2C)C=Cc2cc(C)ccc21,-1.41
4,Cc1ccc(N(C)S(=O)(=O)c2cccc(C(=O)Nc3ccc(C)cn3)c2)cc1,15.7
5,Cn1cccc1/C=N/N1CCN(Cc2ccc(Cl)cc2)CC1,3.9
6,O=C(O)c1ccc(S(=O)(=O)c2ccc3c(c2)C(=O)N(NC(=O)c2ccncc2)C3=O)cc1,5.01
7,COc1ccc(/C=C/CN2CCC(n3nccc3NC(=O)C3CC3)CC2)cc1,-59.6
8,CCNC(=O)c1cc2c(=O)n3cccc(C)c3nc2n(CCc2ccccc2)c1=N,-90.7
9,CCC(=O)Nc1ccc2c(c1)nc(CCN1CCN(c3ccccn3)CC1)n2C,4.59
10,CCn1c(=O)c(C(=O)NCCc2ccc(OC)c(OC)c2)c(O)c2ccccc21,8.62
11,COc1ccc(NC(=O)CSc2nc3ccccc3c(=O)n2CCCN2CCCCC2)c(OC)c1,-27.7
12,CN(C)CCOc1ccc2c(c1)Sc1ccccc1CC2=O.Cl,-18.3
13,CCc1ccc2[nH]c(=O)c(CN(CCN(CC)CC)C(=O)NC3CCCCC3)cc2c1,-51.5
14,CCOC(=O)C(C)Sc1nc2c(c(=O)[nH]c(=O)n2C)n1CCc1ccccc1 (stereo not drawn),-5.6
15,COc1ccccc1CN1C2CCCC1CC(NC(=O)/C=C/c1ccccc1)C2 (stereo not drawn),-43.8
16,COC(=O)/C=C\C(=O)Nc1cccc([N+](=O)[O-])c1,8.24
17,Cc1cc(Cl)ccc1OCCCC(=O)N1CCOCC1,-7.13
18,CC1CCCC(C)N1CCCNC(=O)CN1C(=O)c2cccnc2Oc2ccc(Cl)cc21 (stereo not drawn),6.15
19,COc1cc(C)ccc1OCCCOc1ccccc1Br,12.3
20,COc1cccc(NC(=S)NCc2cccnc2)c1,11.1
21,O=C(CCC(=O)c1cccs1)OCc1nc2ccccc2s1,12.6
22,COc1ccc(N2CCN(C(=O)CSc3ccc([N+](=O)[O-])cc3)CC2)cc1,-85.1
23,O=C(O)COc1ccccc1,14.1

row,Compound,"hERG current change (%, negative = inhibition) at 1uM [%]"
1,COc1cc(N(Cc2ccccc2)Cc2ccccc2)c2ncn(C(C)C)c2c1,8.78
2,Cc1cc(C)cc(N2C(=O)CC(c3ccccc3)CC2=O)c1,10.3
3,O=C(Cn1cnc2ccccc21)Nc1ccc(C(=O)O)cc1.O=C(O)C(=O)O,-52.9
4,NNC(=O)c1nc(-c2ccccc2)n2c1CCCCC2,0.842
5,COc1cccc(CCN2CCC(CNS(=O)(=O)c3cc(-c4cc(C)no4)ccc3OC)CC2)c1,-66.3
6,O=c1ccc(-c2nc3ccccc3n2Cc2ccccc2Cl)c[nH]1,4.18
7,O=C(NCc1ccco1)C(NS(=O)(=O)c1cccc2nsnc12)c1ccccc1 (stereo not drawn),7.81
8,CCOc1ccc(C(=S)N2CCCC2)cc1,5.79
9,CCOC(=O)C1(CC2CCCCO2)CCN(Cc2cn[nH]c2-c2cccc(F)c2)CC1 (stereo not drawn),-27.2
10,Cc1cc2oc(C(=O)N3CCN(CCc4ccccn4)CC3)c(C)c2cc1C,-6.88
11,Cc1ccccc1NC(=O)c1cccc2c1C(=O)N(C1CCCCC1)C2,15
12,COc1ccc(CN(CC(=O)NC2CCCCC2)C(=O)CCCC(=O)Nc2ccccn2)cc1,9.4
13,CCn1c2ccccc2c2cc(CNCc3ccc(OC)cc3OC)ccc21.O=C(O)C(=O)O,-47.5
14,Cl.OC(COc1ccc(Cl)cc1)CN1CCCCC1 (stereo not drawn),-29.8
15,Br.CCOC(=O)CN1C2=NCCN2c2ccccc21,15.4
16,Cn1c(OCc2ccco2)nc2c1c(=O)n(Cc1ccc(Cl)c(Cl)c1)c(=O)n2C,6.62
17,CC(=O)N(C)c1ccc(NC(=O)Nc2ccc(Cl)cc2)cc1,8.67
18,COc1ccc(CCN(C)Cc2ccc(OC)c(OCc3ccccc3)c2)cc1OC,-77
19,CC(=O)Nc1ccc(S(=O)(=O)NCC(=O)OCC(=O)N2CCc3ccccc32)cc1,2.85
20,O=C(CSc1ccc2nnc(-c3ccccc3)n2n1)NCc1ccc2c(c1)OCO2,-71
21,COC(=O)C1C(=O)C2=C(CC1C)NC(C)=C(C(=O)OCc1ccc(OC)cc1)C2c1ccc(C)o1 (stereo not drawn),0.03
22,Cc1nc2ccccn2c(=O)c1CCN1CCC(C(=O)c2ccc(F)cc2)CC1,-66.2
